# Measurements published in ChEMBL document CHEMBL3988442, “University of Dundee, Small-Polar-MMV Screening Library” (2021).
# The whole screen tested about 69,000 compounds, of which about 1,000 (1.4%) showed an effect of 50% or more. What follows is part of a selection rich in strong results, with near analogues and random picks from the rest.
# System: Leishmania donovani
# Assay: Leishmania intramacrophage assay
# Type: functional, organism-based
# Set-up: scale not given: in the data most compounds retested in dose-response had high values
compound,measurement,setting,value
CC1CCCN(CCCNC(=O)Cc2csc(-c3ccoc3)n2)C1 (configuration not stated),Percent Effect,"30.3 µM, […]",9.746%
O=C(CCNc1ncccn1)NCc1ccc(Br)s1,Percent Effect,"30.3 µM, […]",14.9%
Cc1nn(C)c2c(N(C)Cc3cccs3)nc(C3CC3)nc12,Percent Effect,"30.3 µM, […]",56.51%
Cc1nn(C)c(C)c1CN(C)c1nc(C2CC2)nc2c(C)nn(C)c12,Percent Effect,"30.3 µM, […]",-21.06%
Cc1nn(C)c2c(N(C)Cc3ccco3)nc(C3CC3)nc12,Percent Effect,"30.3 µM, […]",10.49%
CN1CCOC(CNCCOc2cccc(C#N)c2)C1 (configuration not stated),Percent Effect,"30.3 µM, […]",25.34%
Cn1cccc1C(=O)NCc1cn2c(n1)CN(CC1CCOC1)CC2 (configuration not stated),Percent Effect,"30.3 µM, […]",22.42%
CC(C)CCN1CCN(C(=O)c2ccc(=O)[nH]n2)CC1,Percent Effect,"30.3 µM, […]",20.4%
Cc1cc(NC(=O)CN2CCCC2c2noc(C(C)C)n2)on1 (configuration not stated),Percent Effect,30 µM,7.102%
CN1CCN(C(=O)Cn2ccc3c(Cl)cccc32)CC1,Percent Effect,"30.3 µM, […]",54.77%
O=C(Cn1ccc2c(Cl)cccc21)N1CCCC1,Percent Effect,"30.3 µM, […]",16.62%
CC(=O)N1CCN(C(=O)Cn2ccc3c(Cl)cccc32)CC1,Percent Effect,"30.3 µM, […]",1.884%
Cc1cc(C)c(CNC(=O)N2CCN(c3ncccn3)CC2)c(=O)[nH]1,Percent Effect,"30 µM, 30.03 µM",-5.034%
O=C(C(CNCc1cccc(O)c1)c1ccccc1)N1CCOCC1 (configuration not stated),Percent Effect,"30.3 µM, […]",17.14%
CNS(=O)(=O)c1cccc(C(C)NCc2cccc(O)c2)c1 (configuration not stated),Percent Effect,"30.3 µM, […]",23.7%
COc1cccc(CNC(CN2CCN(C)CC2)c2ccccc2)c1 (configuration not stated),Percent Effect,"30 µM, 30.03 µM",76.19%
Cc1cc(C)cc(CNC(c2ccccc2)c2nccn2C)c1 (configuration not stated),Percent Effect,30 µM,35.61%
COc1cccc(C(=O)N2CCN(CC(O)c3ccccc3)CC2)c1 (configuration not stated),Percent Effect,"30.3 µM, […]",-2.836%
COCCN1CCC(NCc2cccc(C)c2)C1 (configuration not stated),Percent Effect,30 µM,11.56%
COc1ccc(C(CN2CCN(C)CC2)Nc2ncccn2)cc1 (configuration not stated),Percent Effect,"30.3 µM, […]",-7.981%
Cc1cccc(CNC(CN2CCN(C)CC2)c2ccccc2)c1 (configuration not stated),Percent Effect,"30 µM, 30.03 µM",98.99%
O=C(c1nnn(-c2ccc(F)cc2)n1)N1CCC(O)CC1,Percent Effect,"30.3 µM, […]",1.215%
O=C(c1cn(CCN2CCCCC2)nn1)N1CCSCC1,Percent Effect,"30.3 µM, […]",25.8%
CC(O)CN1CC(C)(C)CN(C(=O)CCc2ccccc2)CC1=O (configuration not stated),Percent Effect,"30.3 µM, […]",-1.72%
O=C(CN1CCOC(Cn2cccn2)C1)NCCc1ccc(F)cc1 (configuration not stated),Percent Effect,"30 µM, 30.03 µM",1.853%
COCCn1c2c(ccc1=O)CCN(C(=O)Cc1cccs1)CC2,Percent Effect,"30.3 µM, […]",20.34%
O=C(Cc1ccsc1)N1CCc2ccc(=O)n(CC3CC3)c2CC1,Percent Effect,"30.3 µM, […]",10.53%
COCCn1c2c(ccc1=O)CCN(C(=O)Cc1ccsc1)CC2,Percent Effect,"30.3 µM, […]",55.32%
O=C(O)c1cccc(S(=O)(=O)N2CCOc3ccccc32)c1,Percent Effect,30 µM,14.21%
COc1ccc(C(C)C)cc1C1CC(=O)NCc2nc(N(C)C)sc21 (configuration not stated),Percent Effect,"30.3 µM, […]",60.09%
COc1cc2c(cc1C1CC(=O)NCc3nc(N(C)C)sc31)CCC2 (configuration not stated),Percent Effect,"30.3 µM, […]",11.87%
COc1ccc(C2CC(=O)NCc3nc(N(C)C)sc32)c(O)c1 (configuration not stated),Percent Effect,"30.3 µM, […]",16.16%
C[C@@H]1CN(C2Cc3ccccc3C2)CC[C@@]1(O)C1CCOCC1,Percent Effect,"30.3 µM, […]",63.81%
C[C@@H]1CN(C2CCN(c3ccccc3)CC2)CC[C@@]1(O)C1CCOCC1,Percent Effect,"30.3 µM, […]",22.22%
C[C@@H]1CN(C2CCCCC2)CC[C@@]1(O)C1CCOCC1,Percent Effect,"30.3 µM, […]",-0.4391%
CN(C)C(=O)NC1COC2(CCN(Cc3nccn3C)CC2)C1 (configuration not stated),Percent Effect,"30 µM, 30.03 µM",3.872%
c1cnnc(N2CCCC2CNCc2nc(-c3ccoc3)no2)c1 (configuration not stated),Percent Effect,30 µM,14.13%
COC(=O)c1cccn1C1CCN(Cc2cccnc2)CC1,Percent Effect,30 µM,38.52%
Cc1ccc(CN2CCCn3nnc(COCCN(C)C)c3C2)s1.O=C(O)C(F)(F)F.O=C(O)C(F)(F)F,Percent Effect,"30.3 µM, […]",66.44%
O=C(O)C(F)(F)F.c1csc(CN2CCCn3nnc(COCC4CC4)c3C2)n1,Percent Effect,"30.3 µM, […]",52.28%
O=C(O)C(F)(F)F.c1ccc(CN2CCCn3nnc(CNc4ncccn4)c3C2)nc1,Percent Effect,"30.3 µM, […]",67.35%
Cc1ccc(CN2Cc3nnn(C)c3C(COCCN(C)C)C2)s1.O=C(O)C(F)(F)F.O=C(O)C(F)(F)F (configuration not stated),Percent Effect,"30 µM, 30.03 µM",25.22%
O=C(O)C(F)(F)F.c1cnc(NCc2nnn3c2CN(Cc2ccco2)CCC3)nc1,Percent Effect,"30.3 µM, […]",-8.13%
O=C(O)C(F)(F)F.c1csc(CN2CCCn3cnc(COCC4CC4)c3C2)n1,Percent Effect,"30.3 µM, […]",26.9%
O=C(O)C(F)(F)F.c1ccc(CN2CCCn3nnc(Cn4cccc4)c3C2)nc1,Percent Effect,"30.3 µM, […]",-22.64%
Fc1ccc(CN2CCCn3nnc(COCC4CC4)c3C2)cc1.O=C(O)C(F)(F)F,Percent Effect,"30.3 µM, […]",-0.08958%
Cc1ccc(CN2CCCn3nnc(COCC4CC4)c3C2)s1.O=C(O)C(F)(F)F,Percent Effect,"30 µM, 30.03 µM",16.69%
COCc1nn(C(C)C)c2c1CCN(Cc1ccc(C)s1)C2.O=C(O)C(F)(F)F,Percent Effect,"30 µM, 30.03 µM",26.5%
Cc1ccc(CN2CCc3c(COCC4CC4)nn(C)c3C2)s1.O=C(O)C(F)(F)F,Percent Effect,"30.3 µM, […]",25.61%
Cc1ccc(CN2CCc3c(COC(C)C)nn(C)c3C2)s1.O=C(O)C(F)(F)F,Percent Effect,"30.3 µM, […]",54.88%
Cc1ccccc1CN1C[C@@H]2CC[C@H](C1)N(CC1CCC1)C2=O,Percent Effect,"30.3 µM, […]",6.524%
COCc1noc(CN2C[C@H](C3CC3)[C@@H](N(C)C)C2)n1,Percent Effect,"30.3 µM, […]",0.8667%
COCCOCCNS(=O)(=O)C1CS(=O)(=O)c2ccccc21 (configuration not stated),Percent Effect,"30.3 µM, […]",-2.938%
O=C(Nc1ccc(F)cc1)C1CNCCN1C(=O)CCc1cccnc1 (configuration not stated),Percent Effect,"30.3 µM, […]",21.52%
CC1CN(C)CCN1C(=O)c1ccn(-c2ccc(F)cc2)n1 (configuration not stated),Percent Effect,30 µM,12.79%
CN(CCN1CCCCCC1)C(=O)c1cc(CN2CCCC(O)C2)on1 (configuration not stated),Percent Effect,"30.3 µM, […]",28.93%
COc1cccc2c1OCCCN(Cc1ccc(C(N)=O)c(=O)[nH]1)C2,Percent Effect,"30.3 µM, […]",18.01%
COc1c(CNCc2ccccc2CN2CCOCC2)c(C)nn1C,Percent Effect,"30.3 µM, […]",15.12%
O=C(CN1CCc2cncnc2C1)NC1CCCCNC1=O (configuration not stated),Percent Effect,"30.3 µM, […]",3.811%
Cn1cc(CN2C[C@H]3CCC[C@@]3(COCC3CC3)C2)cn1.O=C(O)C(F)(F)F,Percent Effect,"30.3 µM, […]",55.4%
Cc1nc(COC[C@@]23CCC[C@@H]2CN(Cc2cnn(C)c2)C3)cs1,Percent Effect,"30.3 µM, […]",33.3%
Cn1cc(CN2C[C@@H]3COC[C@]3(COCC3CC3)C2)cn1.O=C(O)C(F)(F)F,Percent Effect,"30.3 µM, […]",35.55%
CN(C)C(=O)CN1CCCC2(CCN(c3ccsc3)C2=O)C1.O=C(O)C(F)(F)F (configuration not stated),Percent Effect,"30 µM, 30.03 µM",-2.413%
O=C(O)C(F)(F)F.O=C1N(c2ccsc2)CCC12CCCN(CC1CC1)C2 (configuration not stated),Percent Effect,"30.3 µM, […]",57%
COCCN1CCCC2(CCN(c3ccsc3)C2=O)C1.O=C(O)C(F)(F)F (configuration not stated),Percent Effect,"30.3 µM, […]",-19.62%
Cc1ccoc1C(=O)N1C[C@@H](OCC2CC2)[C@H]2OCCC[C@H]21,Percent Effect,"30.3 µM, […]",18.9%
Cc1nc(NC(=O)C(C)N(C)Cc2ccc3c(c2)OCO3)sc1C (configuration not stated),Percent Effect,"30.3 µM, […]",11.52%
COc1cccc(CN(C)C(C)C(=O)Nc2nc(C)c(C)s2)c1 (configuration not stated),Percent Effect,"30.3 µM, […]",51.15%
Cc1nc(NC(=O)C(C)N(C)Cc2cccc(C#N)c2)sc1C (configuration not stated),Percent Effect,"30.3 µM, […]",-18.76%
CCN(CC)C1CCN(C(=O)NCc2cccc(-n3ccnc3)c2)C1 (configuration not stated),Percent Effect,"30.3 µM, […]",23.85%
Cl.O=C(N1CCCC1)C1(Cc2ccc(-c3cccs3)cc2)CCNC1 (configuration not stated),Percent Effect,"30.3 µM, […]",86.38%
Cl.O=C(O)C1(Cc2ccc(-c3cccs3)cc2)CCNC1 (configuration not stated),Percent Effect,"30.3 µM, […]",44.48%
Cl.O=C(O)C1(Cc2cccc(-c3cccs3)c2)CCCNC1 (configuration not stated),Percent Effect,"30.3 µM, […]",29.13%
O=C(NCc1cc[nH]n1)NCC(O)c1ccc(F)cc1F (configuration not stated),Percent Effect,"30 µM, 30.03 µM",9.759%
O=C(c1cnccn1)N1CCCC(C2=Nc3ccccc3S(=O)(=O)N2)C1 (configuration not stated),Percent Effect,"30.3 µM, […]",-20.53%
O=C1CCC(=O)N1c1nn(Cc2cccc(F)c2)cc1Cl,Percent Effect,"30.3 µM, […]",-1.051%
CC(C)CN1CC(C(=O)NCCNc2ncccn2)CC1=O (configuration not stated),Percent Effect,"30.3 µM, […]",7.647%
COCC(=O)N1CCCn2c(CN3CCCC3)nnc2C1,Percent Effect,"30.3 µM, […]",44.76%
COCC(=O)N1CCCn2c(CN3CCCC3=O)nnc2C1,Percent Effect,"30.3 µM, […]",51.47%
COCC(=O)N1CCCn2c(CN3CCCCC3)nnc2C1.O=C(O)C(F)(F)F,Percent Effect,"30 µM, 30.03 µM",-9.377%
CCOc1ccc(C(=O)NS(=O)(=O)c2cncc(Br)c2)cc1OC,Percent Effect,"30 µM, 30.03 µM",20.52%
COCCN(Cc1sccc1C)c1nc(C)nc2sccc12,Percent Effect,"30.3 µM, […]",13.95%
CCOCCN(CCOCC)c1nc(C)nc2sccc12,Percent Effect,"30.3 µM, […]",93.26%
CCCN(CCOC)c1nc(C)nc2sccc12,Percent Effect,"30.3 µM, […]",19.01%
Cc1nnc(SCCNC(=O)Cn2cnc3ccccc3c2=O)s1,Percent Effect,"30.3 µM, […]",15.09%
COc1cc(N2CCC3(CCN(Cc4csc(C)n4)C3)CC2)ncn1.O=C(O)C(F)(F)F,Percent Effect,"30.3 µM, […]",30.69%
COc1cc(N2CCC3(CCN(Cc4csc(C)n4)C3=O)C2)ncn1.O=C(O)C(F)(F)F (configuration not stated),Percent Effect,"30.3 µM, […]",55.45%
Cc1cnc(N2CCC3(CCN(Cc4csc(C)n4)C3=O)C2)nc1.O=C(O)C(F)(F)F (configuration not stated),Percent Effect,"30.3 µM, […]",19.08%
COCCCn1c(CN2CCSCC2)cnc1S(=O)(=O)C1CCCC1,Percent Effect,"30.3 µM, […]",17.55%
CCc1nc2n(n1)CC(NCC(=O)Nc1ccc(Cl)cn1)CC2 (configuration not stated),Percent Effect,"30 µM, 30.03 µM",11.34%
Cc1ccc(Oc2c(F)cccc2OC[C@@H](N)CC(C)C)cc1,Percent Effect,"30.3 µM, […]",95.01%
COc1ccccc1C(N)CC(C)C (configuration not stated),Percent Effect,"30.3 µM, […]",3.977%
CC(C)COc1ccccc1C(N)CC(C)C (configuration not stated),Percent Effect,"30.3 µM, […]",23.51%
CC(C)C[C@H](N)COc1cccc(F)c1Oc1cccc(Cl)c1,Percent Effect,"30.3 µM, […]",98.08%
CC(C)C[C@H](N)COc1cccc(F)c1Oc1ccccc1,Percent Effect,"30.3 µM, […]",56.67%
NCc1ccc(Oc2cccc(Cl)c2Cl)cc1,Percent Effect,"30.3 µM, […]",17.28%
CCCOc1ccccc1C(N)CC(C)C (configuration not stated),Percent Effect,"30.3 µM, […]",24.69%
CC(CNS(C)(=O)=O)Oc1cccc(Cl)c1 (configuration not stated),Percent Effect,"30.3 µM, […]",6.182%
CNCc1cc(F)ccc1Oc1ccc(Cl)cc1,Percent Effect,"30.3 µM, […]",-3.595%
CC(CNS(N)(=O)=O)Oc1cccc(Cl)c1 (configuration not stated),Percent Effect,"30.3 µM, […]",5.132%
CCOc1ccccc1C(N)CC(C)C (configuration not stated),Percent Effect,"30.3 µM, […]",19.23%
CC(C)C[C@H](N)COc1cccc(F)c1Oc1ccc(Cl)cc1,Percent Effect,"30.3 µM, […]",96.61%
